The nature of this assay: cytotoxicity in SNB-75 CNS cells – cell-based, Alamar Blue fluorescence, 8-48 h, dry powder, mechanism study for HRAS target identification, late-stage follow-up (AID 720613).

Records with an inconclusive call do not appear. Active and inactive are the calls of the source.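 Rule for the calls: active = falling viability signal at all three exposure times, each curve midpoint within twice the top tested dose; inconclusive = exposure times disagree or curves are weak or poorly fitted; inactive = all exposure times inactive, including rising signal.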

Take `CCC(=O)N(c1ccc(OC)c(Cl)c1)C(C(=O)NCCc1ccccc1)c1cccs1` (configuration not stated): the outcome was inactive.
In the case of `Cc1onc(C(=O)N2CCN(C(c3ccncc3)c3ccncc3)CC2)c1[N+](=O)[O-]` it was “inactive”.

For the origin of these results see PubChem BioAssay AID720613 (Broad Institute, 2013).
